Inconclusive results are not listed. Calls of active or inactive are those of the source. Calls follow the shape of the dose curve; as a rule, active = well fitted cell-killing curve with a large enough effect; inconclusive = small, poorly fitted or top-dose-only effect, or effect the other way; inactive = no such curve, though single readings can be large or run the other way.
Potency is read from the fitted curve at half-maximal effect.

The nature of this assay: Viability qHTS for spleen associated tyrosine kinase inhibitor (SYKi) drug resistant MV4-11 cells (AID 1963824). Also: nearly all actives have a fitted effect of over 35% in size. The note with it: SYKi-resistant MV4-11 viability, CellTiter-Glo, 72 h; series mostly up to 45 µM. The method in brief: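 SYK inhibitor-resistant MV4-11 AML cells, 500 per well, added to predispensed compounds and incubated 72 hr at 37 C, 5% CO2. Viability measured by CellTiter-Glo luminescence after 10 min at room temperature.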
For orientation: Quantitative high-throughput screening tests each substance at several concentrations.
Take `FC(F)(F)c1ccc(/C=C/c2nc(COc3ccc(CCCCn4ccnn4)cc3)co2)cc1`: the Potency is 0.0263 µM (active).

Consider `C=C(COC(=O)C(C)C)C1Oc2cc(C(C)=O)ccc2C1OC(=O)C(C)C` (centres undefined), for which the Potency result is “inactive”.

`CCS(=O)(=O)N(Cc1cccnc1)c1cccc(-c2ccc(C#N)cc2)c1`: the Potency was 20.6 µM (active).

As to `O=C(C1OC1/C=C/c1ccc2c(c1)OCO2)N1CCCCC1` (centres undefined), the Potency result was “inactive”.

Turning to `Cc1cc(F)ccc1[C@H]1C[C@@H](N2CCN3C(=O)CC[C@H]3C2)CCN1C(=O)N(C)[C@H](C)c1cc(C(F)(F)F)cc(C(F)(F)F)c1`, the Potency is 5.17 µM (active).

For the compound `C/C=C(\C)C(=O)OCC1OC(OCC2OC(OC3(CO)OC(CO)C(O)C3O)C(O)C(O)C2O)C(O)C(O)C1O` (centres undefined), the Potency entry is “inactive”.

As for `C=C[C@@H]1[C@H](O[C@@H]2O[C@H](CO)[C@@H](O)[C@H](O)[C@H]2O)OC=C(C(=O)O)[C@H]1CCOC(=O)/C=C/c1ccc(O)c(O)c1`, the Potency result was “inactive”.

With `CO[C@@H]1[C@]2(O)C(=O)N3/C=C\C(C)(C)c4[nH]c5ccccc5c4/C=C\3C(=O)N2[C@]23[C@H](CO)C(C)(C)N2c2ccccc2[C@]13O`, the Potency result is “inactive”.

As for `C=C1C[C@]23C[C@H]1CC[C@H]2[C@]1(C)CCC[C@@]2(CO)C(=O)O[C@H]([C@H]21)[C@@H]3O`, the Potency entry is “inactive”.

For the compound `Cc1cc(-c2cnc(N)c3c(-c4ccc5scnc5c4)csc23)n(C)n1`, the Potency was 2.59 µM (active).

On to `COc1c2c(c(C)c3c1C(=O)OC3)OC1(C)CC(O)C34OC(OC)(CC(O)C3(C)C1C2)OC4(C)C` (centres undefined), for which the Potency was 10 µM (active).

Take `Oc1ccc([C@H]2COc3cc(O)ccc3C2)cc1`: the Potency was 13 µM (active).

For the compound `OC(CC1c2ccccc2-c2cncn21)C1CCCCC1` (centres undefined), the Potency was 20.6 µM (active).

In the case of `C=C[C@]1(C)C[C@H](O)[C@H]2C(=C)C(=O)O[C@@H]2[C@H]1C(=C)CO`, the Potency was 14.6 µM (active).

(Values after PubChem BioAssay (NCATS).)
